# Data from PubChem BioAssay (EPA / NIEHS).
# Results filed as inconclusive are left out. Active and inactive are the calls of the source. The calls were made as follows: active = hit-call score of the fitted dose curve at least 0.9, where 1 is the maximum; inconclusive = response in the unintended direction; inactive = score below 0.9.
# What was measured:
# [1] = molecular target: human SRC Proto-Oncogene, Non-receptor Tyrosine Kinase (SRC), SRC (gene 6714) (UniProt P12931); assay: NVS_ENZ_hSRC: NovaScreen (NVS) Enzymatic Assay for human SRC Proto-Oncogene, Non-receptor Tyrosine Kinase (SRC) (AID 2283223)
# Outline: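 Compounds passing 30% inhibition at 25 uM (duplicate) were titrated to a top concentration of 50 uM. Enzyme activity read by fluorescence with mobility-shift substrate/product separation after 1 h; DMSO baseline.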
# [2] = molecular target: rabbit Imidazoline 2 Central (I2C), CKB (gene 100009085) (UniProt P00567); assay: NVS_ENZ_rabI2C: NovaScreen (NVS) Enzymatic Assay for rabbit Imidazoline 2 Central (I2C) (AID 2283228)
# Outline: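 Rabbit brain membranes, cell-free; readout by filter-based scintillation counting 1.5 hours after dosing, loss of signal vs DMSO. Initial duplicate test at 25 uM, then concentration-response with 50 uM top concentration.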
# [3] = molecular target: human Sirtuin 2 (SIRT2), SIRT2 (gene 22933) (UniProt Q8IXJ6); assay: NVS_ENZ_hSIRT2: NovaScreen (NVS) Enzymatic Assay for human Sirtuin 2 (SIRT2) (AID 2283217)
# Description: NVS_ENZ_hSIRT2 is a biochemical, single-readout assay that uses extracted gene-proteins in a cell-free assay. Measurements were taken 1 hour after chemical dosing in a 384-well plate.NVS_ENZ_hSIRT2 is one of one assay component(s) measured or calculated from the NVS_ENZ_hSIRT2 assay. It is designed to make measurements of enzyme activity, a form of enzyme reporter, as detected with fluorescence intensity signals by Fluorescence and electrophoretic mobility shift technology.Data from the assay component NVS_ENZ_hSIRT2 was analyzed into 1 assay endpoint. This assay endpoint, NVS_ENZ_hSIRT2, was analyzed in the positive analysis fitting direction relative to DMSO as the negative control and baseline of activity. Using a type of enzyme reporter, loss-of-signal activity can be used to understand changes in the enzymatic activity as they relate to the gene SIRT2. Furthermore, this assay endpoint can be referred to as a primary readout, because this assay has produced multiple assay endpoints where this one serves a enzymatic activity function. To generalize the intended target to other relatable targets, this assay endpoint is annotated to the hydrolase intended target family, where the subfamily is protein deacetylase.
# Binding assays used specific radioligands (tritiated, iodinated) with non-radioactive competitive displacement ligands in agonist or antagonist protocols (as indicated) and various reference compounds and inhibitors to titrate specific binding to receptors and transporters. Most enzyme assays (CYPs, kinases, phosphatases, proteases, HDACs) used recombinant protein and specific substrates (fluorescence mostly, some colorimetric and radioactive) and inhibitors, followed by a biochemical separation of substrate and product. All assays for the biochemical HTS were initially run in duplicate at a single concentration (10 uM for CYP450 assays and 25 uM for all others). Assay-chemical combinations meeting a pre-defined threshold (e.g., 30% inhibition and other criteria defined below) were then run in singleton concentration-response format with maximum concentration of 20 uM for CYPs and 50 uM for all others. Each assay was run with positive and negative controls, and concurrent controls on every plate. The follow-up (secondary) screen tested active chemical-pairs in concentration series, as well as a few additional assays not tested in the primary screen, some selected negative inactives, and several cases re-run in the concentration series for confirmatory purposes.
# [4] = molecular target: human Sirtuin 1 (SIRT1), SIRT1 (gene 23411) (UniProt Q96EB6); assay: NVS_ENZ_hSIRT1: NovaScreen (NVS) Enzymatic Assay for human Sirtuin 1 (SIRT1) (AID 2283219)
# Outline: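 Cell-free recombinant SIRT1 with a fluorescent substrate; substrate and product separated by electrophoretic mobility shift and read by fluorescence intensity, 1 h after dosing. Primary screen at 25 uM in duplicate; hits re-run in concentration-response up to 50 uM, relative to DMSO.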
# [5] = molecular target: human Vascular Endothelial Growth Factor Receptor 1 (VEGFR1), FLT1 (gene 2321) (UniProt P17948); assay: NVS_ENZ_hVEGFR1: NovaScreen (NVS) Enzymatic Assay for human Vascular Endothelial Growth Factor Receptor 1 (VEGFR1) (AID 2283226)
# Outline: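 Kinase activity of recombinant human VEGFR1 was read by fluorescence after electrophoretic separation of product from substrate, 1 h post-dosing; initial duplicate single-point testing at 25 uM, followed by concentration-series follow-up, with DMSO as baseline.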
# [6] = molecular target: human Vascular Endothelial Growth Factor Receptor 3 (VEGFR3), FLT4 (gene 2324) (UniProt P35916); assay: NVS_ENZ_hVEGFR3: NovaScreen (NVS) Enzymatic Assay for human Vascular Endothelial Growth Factor Receptor 3 (VEGFR3) (AID 2283229)
# Outline: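 Chemicals first run in duplicate at 25 uM, with actives re-tested in concentration series to a top of 50 uM. Recombinant VEGFR3 activity measured after 1 h via fluorescence with mobility-shift product separation; inhibition fitted relative to DMSO.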
# [7] = molecular target: human Vascular Endothelial Growth Factor Receptor 2 (VEGFR2), KDR (gene 3791) (UniProt P35968); assay: NVS_ENZ_hVEGFR2: NovaScreen (NVS) Enzymatic Assay for human Vascular Endothelial Growth Factor Receptor 2 (VEGFR2) (AID 2283230)
# Outline: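 Cell-free recombinant VEGFR2 kinase, fluorescent substrate with electrophoretic mobility-shift separation; read 1 h after dosing. Screened at 25 uM in duplicate, hits to concentration-response up to 50 uM; loss-of-signal versus DMSO.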
# [8] = molecular target: human Tropomyosin Receptor Kinase A (TRKA), NTRK1 (gene 4914) (UniProt P04629); assay: NVS_ENZ_hTrkA: NovaScreen (NVS) Enzymatic Assay for human Tropomyosin Receptor Kinase A (TRKA) (AID 2283224)
# Outline: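 Compounds were screened at 25 uM in duplicate, then concentration series to a 50 uM top for those meeting threshold (e.g. 30% inhibition). Enzyme was recombinant human TrkA, incubated 1 h. Product formation was quantified by fluorescence after mobility-shift separation.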
# [9] = molecular target: human Sirtuin 3 (SIRT3), SIRT3 (gene 23410) (UniProt Q9NTG7); assay: NVS_ENZ_hSIRT3: NovaScreen (NVS) Enzymatic Assay for human Sirtuin 3 (SIRT3) (AID 2283222)
# Outline: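 Cell-free enzyme assay with recombinant protein and fluorescent substrate, product separated by electrophoretic mobility shift; read 1 hour after dosing. Screened in duplicate at 25 uM, then singleton concentration-response up to 50 uM; loss of signal versus DMSO.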
# [10] = molecular target: sheep Cyclooxygenase-2 (Cox2), PTGS2 (gene 443460) (UniProt P79208); assay: NVS_ENZ_oCOX2: NovaScreen (NVS) Enzymatic Assay for sheep Cyclooxygenase-2 (Cox2) (AID 2283231)
# Outline: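 Enzyme extracted from ovine placenta tested cell-free; activity read colorimetrically by absorbance 0.66 hour after dosing. Primary screen in duplicate at 25 uM; hits rerun as concentration series to 50 uM, loss of signal versus DMSO baseline.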
# human Vascular Endothelial Growth Factor Receptor 1 (VEGFR1), FLT1 (gene 2321), sequence (P17948 whole entry, looked up): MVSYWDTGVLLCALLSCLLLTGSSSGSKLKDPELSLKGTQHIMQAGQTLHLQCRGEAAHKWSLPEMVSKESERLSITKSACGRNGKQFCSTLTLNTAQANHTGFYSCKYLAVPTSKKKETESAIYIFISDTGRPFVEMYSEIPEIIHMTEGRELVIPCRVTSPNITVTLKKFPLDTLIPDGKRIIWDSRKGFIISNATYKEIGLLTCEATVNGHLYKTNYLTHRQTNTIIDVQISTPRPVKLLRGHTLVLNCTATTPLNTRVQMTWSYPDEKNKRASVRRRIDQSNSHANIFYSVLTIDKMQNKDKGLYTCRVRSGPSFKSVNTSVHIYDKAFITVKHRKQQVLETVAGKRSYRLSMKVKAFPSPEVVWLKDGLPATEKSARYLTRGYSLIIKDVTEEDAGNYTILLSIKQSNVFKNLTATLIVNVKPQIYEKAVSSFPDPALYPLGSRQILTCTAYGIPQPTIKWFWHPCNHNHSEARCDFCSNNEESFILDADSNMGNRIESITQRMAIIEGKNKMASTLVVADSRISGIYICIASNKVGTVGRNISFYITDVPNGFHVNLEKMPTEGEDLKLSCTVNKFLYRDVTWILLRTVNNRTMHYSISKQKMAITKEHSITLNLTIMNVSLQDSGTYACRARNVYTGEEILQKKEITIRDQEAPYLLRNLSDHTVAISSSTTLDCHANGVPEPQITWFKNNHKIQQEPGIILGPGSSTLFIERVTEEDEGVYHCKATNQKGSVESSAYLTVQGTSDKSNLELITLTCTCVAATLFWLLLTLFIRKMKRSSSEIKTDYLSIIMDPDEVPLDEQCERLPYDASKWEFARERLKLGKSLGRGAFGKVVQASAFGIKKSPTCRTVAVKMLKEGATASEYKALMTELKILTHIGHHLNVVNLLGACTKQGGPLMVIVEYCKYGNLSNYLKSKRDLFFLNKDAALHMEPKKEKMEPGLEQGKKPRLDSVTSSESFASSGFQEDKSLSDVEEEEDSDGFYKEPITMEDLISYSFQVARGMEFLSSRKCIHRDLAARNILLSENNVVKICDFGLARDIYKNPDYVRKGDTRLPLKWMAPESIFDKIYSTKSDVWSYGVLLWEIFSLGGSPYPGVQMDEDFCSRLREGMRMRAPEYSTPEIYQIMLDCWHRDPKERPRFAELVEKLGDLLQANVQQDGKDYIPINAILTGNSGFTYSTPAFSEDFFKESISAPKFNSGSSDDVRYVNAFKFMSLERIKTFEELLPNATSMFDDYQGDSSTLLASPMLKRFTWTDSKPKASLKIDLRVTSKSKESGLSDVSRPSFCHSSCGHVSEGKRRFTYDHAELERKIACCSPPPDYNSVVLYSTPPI
# human Sirtuin 1 (SIRT1), SIRT1 (gene 23411), sequence (Q96EB6 whole entry, looked up): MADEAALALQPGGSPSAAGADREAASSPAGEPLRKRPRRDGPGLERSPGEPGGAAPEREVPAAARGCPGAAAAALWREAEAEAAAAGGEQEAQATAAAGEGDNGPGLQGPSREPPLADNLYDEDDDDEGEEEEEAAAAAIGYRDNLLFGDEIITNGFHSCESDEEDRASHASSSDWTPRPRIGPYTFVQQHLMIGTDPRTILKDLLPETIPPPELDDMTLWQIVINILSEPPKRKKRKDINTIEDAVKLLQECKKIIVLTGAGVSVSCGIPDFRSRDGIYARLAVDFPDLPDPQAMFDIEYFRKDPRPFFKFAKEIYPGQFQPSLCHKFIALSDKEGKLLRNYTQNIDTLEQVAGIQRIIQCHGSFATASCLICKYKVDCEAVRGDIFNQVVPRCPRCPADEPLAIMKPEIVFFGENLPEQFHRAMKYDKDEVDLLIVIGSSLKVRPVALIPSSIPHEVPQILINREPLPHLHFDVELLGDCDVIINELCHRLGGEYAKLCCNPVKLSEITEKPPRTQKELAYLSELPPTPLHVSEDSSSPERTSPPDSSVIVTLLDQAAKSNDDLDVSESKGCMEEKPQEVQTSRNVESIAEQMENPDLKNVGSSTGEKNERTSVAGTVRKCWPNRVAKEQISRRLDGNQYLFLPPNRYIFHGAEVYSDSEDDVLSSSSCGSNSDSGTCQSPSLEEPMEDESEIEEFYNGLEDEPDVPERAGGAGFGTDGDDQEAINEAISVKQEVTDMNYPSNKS
# rabbit Imidazoline 2 Central (I2C), CKB (gene 100009085), sequence (P00567 whole entry, looked up): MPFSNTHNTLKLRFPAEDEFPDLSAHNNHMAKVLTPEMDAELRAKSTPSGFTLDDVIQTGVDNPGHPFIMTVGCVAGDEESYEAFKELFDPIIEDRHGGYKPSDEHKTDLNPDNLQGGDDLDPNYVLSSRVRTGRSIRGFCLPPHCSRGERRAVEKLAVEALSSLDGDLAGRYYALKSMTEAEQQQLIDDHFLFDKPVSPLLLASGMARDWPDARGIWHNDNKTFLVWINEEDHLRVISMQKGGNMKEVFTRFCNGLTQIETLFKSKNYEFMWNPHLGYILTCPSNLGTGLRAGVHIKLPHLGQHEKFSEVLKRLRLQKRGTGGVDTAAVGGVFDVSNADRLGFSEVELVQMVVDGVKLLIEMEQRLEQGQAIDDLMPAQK
# human Sirtuin 3 (SIRT3), SIRT3 (gene 23410), sequence (Q9NTG7 whole entry, looked up): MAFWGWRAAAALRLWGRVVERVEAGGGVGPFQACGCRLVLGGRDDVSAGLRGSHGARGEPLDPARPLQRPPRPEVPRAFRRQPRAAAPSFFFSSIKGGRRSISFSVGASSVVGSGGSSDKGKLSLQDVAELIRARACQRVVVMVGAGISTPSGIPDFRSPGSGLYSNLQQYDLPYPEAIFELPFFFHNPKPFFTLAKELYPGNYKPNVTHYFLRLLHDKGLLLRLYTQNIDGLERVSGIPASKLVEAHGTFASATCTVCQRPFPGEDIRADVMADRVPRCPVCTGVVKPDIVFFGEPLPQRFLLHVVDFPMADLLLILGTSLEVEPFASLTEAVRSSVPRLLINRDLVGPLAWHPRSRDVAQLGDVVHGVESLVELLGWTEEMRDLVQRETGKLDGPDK
# human Vascular Endothelial Growth Factor Receptor 3 (VEGFR3), FLT4 (gene 2324), sequence (P35916 whole entry, looked up): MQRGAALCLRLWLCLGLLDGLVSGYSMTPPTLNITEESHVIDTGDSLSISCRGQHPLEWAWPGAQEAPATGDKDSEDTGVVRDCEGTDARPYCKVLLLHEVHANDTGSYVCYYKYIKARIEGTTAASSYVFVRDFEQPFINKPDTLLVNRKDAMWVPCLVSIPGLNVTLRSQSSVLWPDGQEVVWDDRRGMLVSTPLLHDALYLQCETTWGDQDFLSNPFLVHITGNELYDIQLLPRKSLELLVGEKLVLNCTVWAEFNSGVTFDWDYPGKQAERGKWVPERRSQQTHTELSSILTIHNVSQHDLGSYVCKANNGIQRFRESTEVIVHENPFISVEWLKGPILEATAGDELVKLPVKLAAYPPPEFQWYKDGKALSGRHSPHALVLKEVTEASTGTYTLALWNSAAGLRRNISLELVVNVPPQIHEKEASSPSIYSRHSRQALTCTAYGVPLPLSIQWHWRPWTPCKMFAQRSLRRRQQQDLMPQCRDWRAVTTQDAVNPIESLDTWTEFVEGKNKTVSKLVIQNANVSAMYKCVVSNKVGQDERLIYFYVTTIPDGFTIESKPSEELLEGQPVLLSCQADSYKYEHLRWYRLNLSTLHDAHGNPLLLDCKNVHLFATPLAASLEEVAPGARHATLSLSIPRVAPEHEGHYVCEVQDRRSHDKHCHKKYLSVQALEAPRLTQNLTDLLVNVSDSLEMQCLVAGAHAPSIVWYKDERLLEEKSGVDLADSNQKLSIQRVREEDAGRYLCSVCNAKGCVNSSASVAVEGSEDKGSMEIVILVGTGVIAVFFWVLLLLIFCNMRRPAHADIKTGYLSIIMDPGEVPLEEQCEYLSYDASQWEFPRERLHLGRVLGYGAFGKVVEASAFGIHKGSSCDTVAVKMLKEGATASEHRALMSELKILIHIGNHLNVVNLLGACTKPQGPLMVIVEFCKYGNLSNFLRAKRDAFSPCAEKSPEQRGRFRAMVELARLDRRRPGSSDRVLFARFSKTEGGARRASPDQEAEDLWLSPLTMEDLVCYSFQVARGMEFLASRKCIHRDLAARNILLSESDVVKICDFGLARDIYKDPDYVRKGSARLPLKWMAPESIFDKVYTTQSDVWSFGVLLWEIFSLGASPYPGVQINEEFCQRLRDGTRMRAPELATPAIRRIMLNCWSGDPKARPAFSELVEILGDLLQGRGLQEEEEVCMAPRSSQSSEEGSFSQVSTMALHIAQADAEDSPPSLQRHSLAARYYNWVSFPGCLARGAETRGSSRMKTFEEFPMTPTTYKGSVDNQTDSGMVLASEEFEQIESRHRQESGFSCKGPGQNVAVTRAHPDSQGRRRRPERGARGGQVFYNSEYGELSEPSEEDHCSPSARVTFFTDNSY
# human Sirtuin 2 (SIRT2), SIRT2 (gene 22933), sequence (Q8IXJ6 whole entry, looked up): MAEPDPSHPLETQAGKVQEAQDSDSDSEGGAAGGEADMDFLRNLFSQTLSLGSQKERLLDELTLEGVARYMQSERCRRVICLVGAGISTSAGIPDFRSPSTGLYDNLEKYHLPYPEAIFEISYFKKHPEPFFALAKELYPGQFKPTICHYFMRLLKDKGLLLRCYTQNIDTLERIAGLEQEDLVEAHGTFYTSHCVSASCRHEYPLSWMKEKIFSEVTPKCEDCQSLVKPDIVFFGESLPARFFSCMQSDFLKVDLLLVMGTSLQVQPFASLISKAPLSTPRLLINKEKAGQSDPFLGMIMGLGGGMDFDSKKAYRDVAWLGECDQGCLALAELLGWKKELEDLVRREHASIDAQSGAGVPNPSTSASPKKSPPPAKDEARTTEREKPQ
compound,measurement,setting,value
COCCOc1cc2cc(C(=O)NC3CCN(C(C)C)CC3)n(CC(=O)Nc3ccc(Cl)cn3)c2cn1,outcome,[1],inactive
O=c1[nH]c2ccc(S(=O)CCN3CCC(Cc4ccc(F)cc4)CC3)cc2o1 (stereo unspecified),AC50,[2],6.76 µM (active)
Cc1ccc(N)cc1O,outcome,[3],inactive
same,outcome,[4],inactive
same,outcome,[5],inactive
same,outcome,[6],inactive
same,outcome,[7],inactive
CC(=O)OCCC(C)C,outcome,[3],inactive
same,outcome,[8],inactive
Cn1c(=O)cc(Oc2ccc(F)cc2F)c2cnc(NCC(C)(C)O)nc21,AC50,[5],29.9 µM (active)
same,outcome,[7],inactive
CN(C)c1ccc(N=NS(=O)(=O)O)cc1,outcome,[5],inactive
same,AC50,[2],23.8 µM (active)
same,outcome,[6],inactive
same,outcome,[7],inactive
CC[C@H](C)C(=O)O[C@H]1C[C@@H](C)C=C2C=C[C@H](C)[C@H](CC[C@@H]3C[C@@H](O)CC(=O)O3)[C@H]21,outcome,[3],inactive
same,outcome,[9],inactive
same,outcome,[5],inactive
same,outcome,[6],inactive
same,outcome,[7],inactive
same,AC50,[10],8.83 µM (active)
Oc1ccc2c(c1)-c1ccccc1C2,outcome,[4],inactive
Cc1c(-c2cccnc2)c2ccccc2n1CCCCC(=O)O,outcome,[3],inactive
CC1(C)C(=O)N(Br)C(=O)N1Br,outcome,[9],inactive
CC(C)c1cccc(C(C)C)c1N1C(=O)c2ccc(O)cc2C1=O,outcome,[5],inactive
same,outcome,[6],inactive
same,AC50,[10],4.32 µM (active)
Nc1cccc(N)c1,outcome,[4],inactive
CC[C@H]1CC[C@H](NCc2cc3c(cc2OC)[C@H]2C[C@H]2C(=O)N3C)[C@H](c2ccccc2)N1,AC50,[2],10.4 µM (active)
O=C(O)c1cccc(Oc2ccccc2)c1,outcome,[4],inactive
same,outcome,[8],inactive
same,outcome,[6],inactive
Clc1nc(Cl)c(Cl)c(Cl)c1Cl,outcome,[1],inactive
O=C(O)c1cc(N=Nc2ccc(S(=O)(=O)Nc3ccccn3)cc2)ccc1O,outcome,[5],inactive
same,outcome,[6],inactive
same,outcome,[7],inactive
CNCc1ccc(NC(=O)c2c[nH]c3c2C(=O)CCC3)cc1,outcome,[4],inactive
Cc1[nH]cnc1C[C@H]1CCc2c(C)c3ccccc3n2C1=O,outcome,[9],inactive
same,outcome,[2],inactive
CNS(=O)(=O)c1cc(C(=O)N2CCC(CCN3C4CCC3CC(n3c(C)nc5ccccc53)C4)(c3cccc(F)c3)CC2)c(Cl)cc1F (stereo unspecified),outcome,[3],inactive
COc1cccc(-c2ccc(/C=C\CN3CCCCCC3)cc2Cl)c1,AC50,[3],16.6 µM (active)
same,AC50,[9],3.06 µM (active)
same,AC50,[2],22.6 µM (active)
same,outcome,[7],inactive
CC(O)CN(CCN(CC(C)O)CC(C)O)CC(C)O (stereo unspecified),outcome,[6],inactive
COC(=O)c1c(Cl)c(Cl)c(C(=O)OC)c(Cl)c1Cl,outcome,[6],inactive
